HCMV antiviral: qHTS Assay for inhibitors of the human cytomegalovirus (HCMV); 410,000 compounds, 4.5% hits; activity change, negative = inhibition, % at 57.5 µM; AID 1259415, 2018; HFF cells, HCMV-luciferase reporter, 72 h; active compounds read low; in the data active means activity change below about -60%; inconclusive means no clear call, values can overlap the other calls; inactive means above about -39%
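After 16 h attachment at 37C, HFF cells received test compound and HCMV-luciferase (1 PFU/cell); reporter luminescence read 72 h later, data normalized against buffer-only and known inhibitor Salinomycin.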
Pf growth 96h: Primary qHTS for delayed death inhibitors of the malarial parasite plastid, 96 hour incubation | P. falciparum luciferase reporter growth, 96 h | Potency, µM (top dose mostly 28.7 µM), for inactives: at the highest dose activity change, negative = inhibition, usual class: inhibitors | 320,000 compounds, 6.9% hits | AID 504834, 2011; further: potency means the concentration at half of the fitted maximal effect
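Compounds incubated with erythrocytes infected by luciferase-expressing P. falciparum (2% hematocrit, 0.05% parasitemia final) for 96 hours, 37 C in 5% CO2. Growth inhibition scored as decreased luciferase luminescence.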
Giardia FBPA inh: qHTS Assay for Inhibitors of Fructose-1,6-bisphosphate Aldolase from Giardia Lamblia; purified Giardia FBPA; Potency, µM (series often up to 59.6 µM), for inactives: top-dose activity, negative = inhibition, most hits filed as inhibitors; 290,000 compounds, 0.71% hits; AID 2451, 2010; further: potency means the concentration at half of the fitted maximal effect; nearly all actives have a fitted effect of over 55% in size
Target sequence (A8B2U2 whole entry, looked up): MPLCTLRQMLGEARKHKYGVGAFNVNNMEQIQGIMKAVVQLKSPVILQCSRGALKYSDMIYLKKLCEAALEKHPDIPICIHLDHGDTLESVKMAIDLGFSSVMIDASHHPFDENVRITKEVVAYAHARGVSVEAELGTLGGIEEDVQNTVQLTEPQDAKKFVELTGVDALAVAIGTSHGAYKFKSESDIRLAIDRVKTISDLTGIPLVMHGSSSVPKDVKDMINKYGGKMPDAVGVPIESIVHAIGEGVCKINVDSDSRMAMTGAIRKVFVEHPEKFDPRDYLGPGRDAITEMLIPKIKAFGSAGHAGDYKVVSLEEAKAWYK
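Giardia FBPA (40 nM reagent) was preincubated 10 min at RT with compound (up to 57.5 uM final), then substrate plus GAPDH/TPI/NAD/arsenate coupling system with diaphorase/resazurin was added; resorufin fluorescence (525/598 nm) was read after 20 min.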
Sm TGR inh: qHTS Assay for the Inhibitors of Schistosoma Mansoni Peroxiredoxins | purified TGR, DTNB reduction, TNB absorbance 405 nm | AID 485364, 2010 | Schistosoma mansoni thioredoxin glutathione reductase (TGR), Q962Y6 | 360,000 compounds, 3% hits | Potency, µM (titrated, usually from 114 µM), inactives show at the highest dose activity change, negative = inhibition, actives largely listed as inhibitors; further: potency means the concentration at half of the fitted maximal effect; nearly all actives have a fitted effect of over 60% in size
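First, TGR (20 nM dispensed) and NADPH were mixed with compound. Second, a 15 min room-temperature incubation followed. Third, further NADPH and then DTNB were added to start the reaction. Finally, TNB absorbance was monitored kinetically.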
Pf growth 48h: Primary qHTS for delayed death inhibitors of the malarial parasite plastid, 48 hour incubation | AID 504832, 2011 | 310,000 compounds, 5.9% hits | P. falciparum luciferase growth in erythrocytes, 48 h | Potency, µM (doses to about 28.7 µM), for the others: at the top dose activity change, negative = inhibition, usual class: inhibitors; further: potency means the concentration at half of the fitted maximal effect
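Luciferase-expressing parasites in RBCs, 2% Hct / 0.1% parasitemia final; RPMI 1640 + 0.5% Albumax; 37 C, 5% CO2, one generation; luminescence read-out, lower signal = inhibition.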
Starred values were filed as active, the others as inactive; ? = inconclusive; . = not tested or not shown; + = active, no number; [ ] = another dose, or the depositor's remark. This is a sample that favours compounds with a hit; in the whole collection about 14% have one here. Unless noted, the call rests on the fitted dose curve; in most records, active means well fitted curve in the direction sought with a large enough effect; inconclusive means small, poorly fitted or top-dose-only effect, or another doubt; inactive means no such curve, though single readings can be large; an effect the other way counts as inactive or inconclusive. On the % scale 0 is the no-effect control and ±100 the full control effect.

SMILES	HCMV antiviral	Pf growth 96h	Giardia FBPA inh	Sm TGR inh	Pf growth 48h
O=C(O)CCC(=O)N1N=C(c2ccccc2)CC1c1ccc2nccnc2c1 (stereo unspecified)	?	71%	2%	-20%	18%
O=C(Nc1ccc2nc(-c3ccco3)c(-c3ccco3)nc2c1)N1CCN(c2ccccn2)CC1	-24	-30%	?	2µM*	?
Cc1nc(C)c(-c2csc(NCc3ccco3)n2)s1	49	7%	1%	-9%	26%
CCOc1ccc(S(=O)(=O)N2CCCCC2)cc1NC(=O)Cc1ccsc1	-19	12µM*	.	2%	10µM*
C=CCc1cc(/C=C2/NC(=S)NC2=O)cc(OC)c1O	102	-2%	-6%	5%	-7%
CC(C)CC(C(=O)O)N1C(=O)C2C3C=CC(C2C1=O)C1C(=O)N(C(CC(C)C)C(=O)O)C(=O)C31 (stereo unspecified)	-24	2%	.	-14%	18%
CCOC(=O)c1cnc2c(ccc3ccccc32)c1NCCCN(C)C	200	?	-24%	-10%	4.1µM*
COc1ccccc1CC(=O)Nc1cc(S(=O)(=O)N2CCOCC2)ccc1N1CCOCC1	20	?	.	-8%	?
CCOc1ccccc1CNC(=O)C1CCN(C2=NS(=O)(=O)C(c3ccc(C)c(C)c3)=C2C)CC1	-8	.	.	3%	.
Cc1ccc2[nH]c3c(NCCN4CCOCC4)ncnc3c2c1	-23	29%	-1%	-17%	4.1µM*
CCc1ccccc1NC(=S)N(Cc1cccnc1)Cc1ccco1	-31	8.3µM*	5%	-2%	?
c1ccc2c(c1)CC(N1CCN(c3cccc4c3OCCO4)CC1)C2	.	.	7%	.	.
COC(=O)C(N)(c1ccccc1)C(Nc1cccc(OC)c1)c1ccccc1 (stereo unspecified)	17	.	.	.	.
COc1ccc2oc(-c3ccc(C)c(NC(=O)c4ccc(-c5ccccc5[N+](=O)[O-])o4)c3)nc2c1	58	.	.	-3%	.
COc1ccc(CCN(Cc2cc3ccc(C)cc3n3nnnc23)C(C)=O)cc1OC	-100*	3%	0%	0%	2%
C=C(C)c1nc(Oc2ccccc2)nc(Oc2ccccc2)n1	141	.	.	.	.
O=c1c(-c2ccccc2Cl)coc2c(CN3CCCCC3)c(O)ccc12	22	?	-1%	?	?
Cc1cc(C)n(C(=O)Cn2nc(C)c(Cl)c2C)n1	3	?	2%	11%	-17%
CCOc1ccc(C2c3c(-c4ccc(C)cc4)n[nH]c3C(=O)N2c2ccc(Cl)cc2)cc1 (stereo unspecified)	-106*	.	.	3%	.
Cc1c(C=O)c(Cl)n(C)c(=O)c1C#N	35	9%	10µM*	?	-2%
COc1ccc(-c2cc(C(F)(F)F)nc(SCC(=O)NCc3cccs3)n2)cc1	?	?	8%	5%	12µM*
CC(=O)Nc1ccc(C(=O)N(C)C(C(=O)Nc2ccc(C)cc2)c2ccccn2)cc1 (stereo unspecified)	-63*	-22%	0%	-4%	-13%
FC(F)(F)c1cnc(NNC(=S)Nc2ccc(Cl)cc2)c(Cl)c1	-99*	7.4µM*	0%	-13%	?
COc1ncc2nc(-c3ccc(F)cc3)c(=O)n(C3CC3)c2n1	.	.	10%	.	.
Cc1ccc(S(=O)(=O)NC(=O)C2(C)CCN2C(=O)CC2CCCC2)cc1 (stereo unspecified)	42	.	.	.	.
SMILES	HCMV antiviral	Pf growth 96h	Giardia FBPA inh	Sm TGR inh	Pf growth 48h
COc1ccc(C(C(=O)NCc2ccccc2)n2c(=O)c(-c3ccco3)nc3ccccc32)cc1 (stereo unspecified)	2	.	.	.	.
Cc1cccc(CN2CCC(C(=O)Nc3ccc(-n4nc(C)cc4C)cc3)CC2)n1	?	?	?	0%	-19%
Cc1cccc(N2C(=O)NC(=O)/C(=C/c3ccc([N+](=O)[O-])o3)C2=O)c1	.	40%	?	8.9µM*	19%
O=[N+]([O-])c1ccc(C(O)C[n+]2ccccc2)cc1 (stereo unspecified)	.	7.4µM*	8%	-2%	-18%
CC(=O)N1CC(=O)N2[C@@H](CO)[C@H](c3ccc(Br)cc3)[C@@H]2C1	-35	.	.	.	.
Cc1cccc(NC(=O)CN2CCC(NC(=O)C3CCCCC3)CC2)c1C	-20	4.1µM*	3%	7%	6%
CN1CCc2ccccc2Cc2[nH]c3ccccc3c2CC1	2	6.6µM*	-1%	-31%	8.3µM*
CN1CCCCC(NC(=O)c2cccc(F)c2)C1=O (stereo unspecified)	-34	.	.	.	.
Cc1c(Cl)cccc1NC(=O)Nc1ccc2snnc2c1	-104*	.	.	-4%	.
COc1ccccc1NS(=O)(=O)c1cccc(C(=O)NCC(c2ccco2)N2CCCCC2)c1 (stereo unspecified)	-16	?	.	-23%	5.2µM*
COc1ccc(NC(=O)C(c2cccc3ccccc23)n2c(=O)c(-c3ccco3)nc3ccccc32)cc1 (stereo unspecified)	66	.	.	.	.
CC(=O)c1ccc(NC(=O)CSc2ccc3nnc(-c4ccccn4)n3n2)cc1	57	?	3%	3%	?
N/C(=N\OC(=O)COc1ccccc1)c1cccnc1	-35	-9%	.	16%	-17%
CN(C)c1ccc(N(C)C)c(C(O)(c2ccccc2)c2ccccc2)c1	-35	.	.	.	.
O=C(Nc1ccc2c(c1)OCO2)C1CCCCC1	27	?	5%	3%	31%
COc1cc(Cl)c(C)cc1NC(=O)CNC(=O)Cn1ccc2ccccc2c1=O	0	.	.	-3%	.
Cc1ccccc1-c1nc(-c2ccc(NC(=O)c3ccc4c(c3)OCO4)cc2)no1	-79*	52%	-2%	-2%	.
CCOC(=O)C1(C)CCN1C(=O)c1ccc(F)c(Cl)c1 (stereo unspecified)	10	.	.	.	.
Cc1csc(SCC(=O)Nc2cc(C(C)(C)C)nn2-c2ccccc2)n1	-1	?	0%	3%	7.4µM*
C=CCN1C(=O)N/C(=C/c2ccc(N3CCOCC3)o2)C1=O	-63*	?	?	7.1µM*	?
O=C1C(Cl)=C(N2CCN(c3ccccc3[N+](=O)[O-])CC2)C(=O)c2ccccc21	?	8.3µM*	?	1.6µM*	?
CCOC(=O)[C@@H]1[C@H]2COc3ccc(Br)cc3[C@@H]2N2C(=O)N(c3ccc(Br)cc3)C(=O)[C@@]12C	-11	.	.	.	.
COc1ccc(S(=O)(=O)N2CCCCCC2)cc1C(=O)Nc1ccc(C(=O)N(C)C)cc1	2	?	.	-2%	?
CCC(OC(=O)CC1Sc2ccccc2NC1=O)C(=O)NCC1CCCO1 (stereo unspecified)	30	104%	1%	25µM*	-11%
O=S(=O)(NCc1ccc(Cl)cc1)c1cccc2cccnc12	-38	16%	-9%	-1%	7%
CCCCn1c(=N)n(CCCOc2ccc(F)cc2)c2ccccc21	-67*	.	.	5%	.
CCOc1ccc(N2C(=O)C(c3nnnn3C(C)(C)C)N(Cc3ccc(OC)c(OC)c3)C2=O)cc1 (stereo unspecified)	-6	.	.	.	.
COc1ccc(CCNc2nc3c(c(=O)n(C)c(=O)n3C)n2Cc2ccc(F)cc2)cc1OC	-90*	.	.	3%	.
O=C(NCC1(c2ccccc2)CCCC1)C1(c2ccccc2)CCCC1	-32	2.6µM*	-1%	1%	?
COCCn1c(=N)c(C(=O)NCCc2ccccc2)cc2c(=O)n3cccc(C)c3nc21	-69*	.	.	.	.
